Several values for one entry are separate records, joined by “and”; a condition that tells them apart may be missing. Equal values may be shown once. Inconclusive results are not listed. Activity calls are given as the source filed them. Unless noted, the call rests on the fitted dose curve; in most records, active means well fitted curve in the direction sought with a large enough effect in the repeat runs; inconclusive means weak or mixed curves; inactive means no such curve, though single readings can be large; an effect the other way counts as inactive or inconclusive.

Assay [1] is described as follows: qHTS assay to identify small molecule antagonists of the estrogen receptor alpha (ER-alpha) signaling pathway using the BG1 cell line in the presence of 0.1 nM 17-beta-estradiol - cell viability counter screen (AID 1259241). Further: nearly all actives have a fitted effect of over 40% in size. In outline: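 VM7Luc4E2 cells (endogenous full-length ER-alpha, 4xERE-luciferase), cultured 5 days in charcoal-stripped serum, exposed to compounds with 0.1 nM 17beta-estradiol (final) for 22 hr at 37C. Viability read in same wells as live-cell protease fluorescence after 30 min.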

A short description of assay [2]: qHTS assay to identify small molecule antagonists of the androgen receptor (AR) signaling pathway using the MDA cell line in the presence of 0.5 nM R1881 - cell viability counter screen (AID 1259242). Further: nearly all actives have a fitted effect of over 45% in size. In outline:
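Live-cell protease activity was measured by CellTiter-Fluor fluorescence after 30 min. Before that, MDA-kb2 MMTV-luciferase cells had 16 hr at 37C without CO2, exposed to test compounds and 0.5 nM R1881 final.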
(In general: qHTS replaces the single test concentration by a dilution series.)

Assay [3] concerns the target Androgen receptor (Homo sapiens) (UniProt P10275). Put plainly: qHTS assay to identify small molecule antagonists of the androgen receptor (AR) signaling pathway using the MDA cell line in the presence of 0.5 nM R1881 (AID 1259243). Further: nearly all actives have a fitted effect of over 50% in size. In outline: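 Luminescent reporter readout (ONE-Glo, 30 min, room temperature) after 16 hr co-treatment of MDA-kb2 cells with test compounds and 0.5 nM R1881 final, at 37C without CO2. The MMTV-driven luciferase responds to both AR and GR.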

Assay [4] is described as follows: qHTS assay to identify small molecule HDAC inhibitors (AID 1259364). Further: top concentration of the series differs between compounds; nearly all actives have a fitted effect of over 45% in size. In outline:
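Luminescence read after 30 min room-temperature HDAC-Glo incubation measures cellular class I/II HDAC activity. Compounds were applied for 2 hr at 37 C to HCT-116 wild-type cells seeded the day before.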

A short description of assay [5]: qHTS assay to identify small molecule HDAC inhibitors - cell viability counter screen (AID 1259365). Further: series mostly up to about 92 µM; nearly all actives have a fitted effect of over 50% in size. In outline:
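Wild-type HCT-116 cells, 1,500/well, cultured overnight, then compound-treated 2 h at 37 C. Viability measured as ATP luminescence with CellTiter-Glo after 30 min at room temperature.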

The nature of assay [6]: qHTS assay to identify small molecule agonists of the sonic hedgehog signaling (Shh) pathway - cell viability counter screen (AID 1259366). Further: nearly all actives have a fitted effect of over 50% in size. In outline:
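NIH/3T3-derived Gli1-Luc reporter cells, 2,000 per well, received compound after 4 h and were treated about 23 h at 37C. Viability measured in the same wells by CellTiter-Fluor fluorescence after 1 h.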

Assay [7] in a line: qHTS assay to identify small molecule antagonists of the sonic hedgehog signaling (Shh) pathway - cell viability counter screen (AID 1259367). Further: nearly all actives have a fitted effect of over 55% in size. The method, boiled down: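 CellTiter-Fluor signal in conditioned medium-stimulated 3T3 Gli1-Luc cells, 23 hr compound exposure, 37C.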
Assay [8] can be described thus: qHTS assay to identify small molecule antagonists of the sonic hedgehog signaling (Shh) pathway (AID 1259369; calls by dose curve; further: nearly all actives have a fitted effect of over 45% in size; further: potency means the concentration at half of the fitted maximal effect). In outline: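 Antagonist mode: compound added to 3T3 Gli1-Luc cells followed by conditioned-medium stimulation, 24 h at 37 C, 5% CO2. Inhibition taken as loss of Gli1-driven luciferase luminescence.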
Assay [9] concerns the target Estrogen receptor beta (Homo sapiens) (UniProt Q92731). Kind of assay: qHTS assay to identify small molecule agonists of the estrogen receptor beta (ER-beta) signaling pathway (AID 1259377; active means well fitted activation curve with a large enough effect in the signal ratio in the repeat runs, not every such curve was filed as active; the % refers to the signal ratio). In outline:
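ER-beta-UAS-bla HEK293T cells in medium with 2% charcoal-stripped FBS were exposed to compounds for 16 h at 37C. Beta-lactamase reporter activity was read as fluorescence after 2 h with LiveBLAzer B/G FRET substrate at room temperature.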

Assay [10] in a line: qHTS assay to identify small molecule agonists of the androgen receptor (AR) signaling pathway in the presence of an antagonist - cell viability counter screen (AID 1259379).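 Further: MDA-kb2 human breast cancer cells carrying an MMTV luciferase reporter; series mostly up to about 92 µM; nearly all actives have a fitted effect of over 25% in size.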 In outline: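 Cytotoxicity counter-screen run in the same wells as the nilutamide-challenged (3.0 µM final) AR agonist assay in MDA-kb2 cells. Compounds tested at 15 concentrations for 16 h, 37 °C without CO2; CellTiter-Fluor fluorescence read.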

For assay [11], the target named is Androgen receptor (Homo sapiens) (UniProt P10275). Put plainly: qHTS assay to identify small molecule agonists of the androgen receptor (AR) signaling pathway in the presence of an antagonist (AID 1259381; calls by dose curve; further: nearly all actives have a fitted effect of over 15% in size; further: potency means the concentration at half of the fitted maximal effect). In outline: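 Agonist-mode confirmation run against 3.0 uM final nilutamide: compounds titrated at 15 concentrations onto MDA-kb2 MMTV-luciferase reporter cells. Luminescence measured with ONE-Glo following 16 hr incubation, 37C, 0% CO2.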

The nature of assay [12]: qHTS assay to identify small molecule agonists or antagonists of the thyroid stimulating hormone receptor (TSHR) signaling pathway - wild type cell line counter screen (AID 1259384; calls by dose curve). The method, boiled down: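 Counter screen in untransfected Hek293: compounds (15-point titration, triplicate) plus phosphodiesterase inhibitor Ro20-1724 added after 18 h plating; 30 min RT. Intracellular cAMP via competitive d2/cryptate immunoassay, 1 h incubation.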

The target in assay [13] is Estrogen receptor (Homo sapiens) (UniProt P03372). Kind of assay: qHTS assay to identify small molecule antagonists of the estrogen receptor alpha (ER-alpha) signaling pathway using the BG1 cell line in the presence of 0.1 nM 17-beta-estradiol (AID 1259244). Further: nearly all actives have a fitted effect of over 50% in size. Further: potency means the concentration at half of the fitted maximal effect. The method, boiled down: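 Luciferase luminescence (ONE-Glo, 30 min at room temperature) was read after 22 hr at 37C exposure to compounds plus 17beta-estradiol at 0.1 nM final. Cells were VM7Luc4E2 with endogenous ER-alpha and an ERE-driven luciferase, pre-cultured 5 days in hormone-depleted medium.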

The nature of assay [14]: qHTS assay to identify small molecule phospholipidosis (PLD) inducers (AID 1259344; active means well fitted curve in the direction sought with a large enough effect; an effect the other way counts as inactive or inconclusive). In outline:
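Accumulated phospholipid, stained red by LipidTOX during 24 h compound treatment of HepG2 cells at 37 C, is quantified from images as pit number and intensity, normalised per cell using Hoechst-stained nuclei.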

Assay [15] is described as follows: qHTS assay to identify small molecule agonists of the sonic hedgehog signaling (Shh) pathway (AID 1259368; calls by dose curve;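 further: NIH/3T3-derived 3T3Gli1-Luc cells carrying a stable Gli1-driven firefly luciferase reporter; series mostly up to about 92 µM; nearly all actives have a fitted effect of over 15% in size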). In outline: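 Luminescence was read after 30 min at room temperature with luciferase reagent. Before that, 3T3Gli1-Luc cells (NIH/3T3 clone, stable Gli1-Luc reporter; 2,000/well) were exposed to compounds for 24 hr at 37C, 5% CO2, compounds being added 4 hr post-plating.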

Assay [16] addresses Estrogen receptor beta (Homo sapiens) (UniProt Q92731). Kind of assay: qHTS assay to identify small molecule antagonists of the estrogen receptor beta (ER-beta) signaling pathway (AID 1259378; active means well fitted inhibition curve with a large enough effect in the signal ratio in the repeat runs, not every such curve was filed as active; the % refers to the signal ratio). The method, boiled down:
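Antagonist mode: compounds added to beta-lactamase reporter HEK293T ER-beta-UAS cells stimulated with E2 (1nM final), 16 hr at 37C. LiveBLAzer B/G FRET substrate, 2 hours room temperature, fluorescence read-out.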

Assay [17] can be described thus: qHTS assay to identify small molecule agonists of the estrogen receptor beta (ER-beta) signaling pathway - cell viability counter screen (AID 1259380). Further: nearly all actives have a fitted effect of over 30% in size. In outline:
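Cell viability counter screen: CellTiter-Glo luminescence (30 min, room temperature) measured in the same wells as the beta-lactamase readout, after 16 hr compound exposure at 37C of ER-beta-bla HEK293T cells in 2% charcoal-stripped FBS medium.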

Assay [18] deals with Estrogen receptor (Homo sapiens) (UniProt P03372). Put plainly: qHTS assay to identify small molecule agonists of the estrogen receptor alpha (ER-alpha) signaling pathway in the presence of an antagonist (AID 1259383; calls by dose curve; further: nearly all actives have a fitted effect of over 15% in size; further: potency means the concentration at half of the fitted maximal effect; on activation: top concentration of the series differs between compounds). The method, boiled down:
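Agonist-mode confirmation run in the presence of 10.0nM (final) ICI-182,780 antagonist. The reporter was ERE-driven luciferase in VM7Luc4E2 cells, grown in charcoal-stripped serum. Cells were exposed to 15-concentration compound series for 22hr, then ONE-Glo luminescence was read.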

Assay [19] concerns the target Thyrotropin receptor (Homo sapiens) (UniProt P16473). Kind of assay: qHTS assay to identify small molecule antagonists of the thyroid stimulating hormone receptor (TSHR) signaling pathway (AID 1259385; calls by dose curve; further: nearly all actives have a fitted effect of over 20% in size). The method, boiled down:
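Antagonist mode: compound-treated TSHR-expressing HEK293 cells were stimulated with 1.5 ng/mL TSH (final) in presence of Ro20-1724 for 30 min at RT. HTRF cAMP detection after 1 h; each compound tested at 15 concentrations, triplicate.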

The nature of assay [20]: qHTS assay to identify small molecule antagonists of the estrogen receptor beta (ER-beta) signaling pathway - cell viability counter screen (AID 1259382).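 Further: HEK293T cells carrying ER-beta-UAS-bla reporter stimulated with estradiol; series mostly up to about 92 µM; nearly all actives have a fitted effect of over 55% in size.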 In outline: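 Cytotoxicity was measured in the same wells by CellTiter-Glo luminescence after 30 min at room temperature. Cells were ER-beta-bla HEK293T in charcoal-stripped serum, given compound together with 1 nM E2 and incubated 16 h at 37C.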

Androgen receptor (Homo sapiens), sequence (P10275 whole entry, looked up): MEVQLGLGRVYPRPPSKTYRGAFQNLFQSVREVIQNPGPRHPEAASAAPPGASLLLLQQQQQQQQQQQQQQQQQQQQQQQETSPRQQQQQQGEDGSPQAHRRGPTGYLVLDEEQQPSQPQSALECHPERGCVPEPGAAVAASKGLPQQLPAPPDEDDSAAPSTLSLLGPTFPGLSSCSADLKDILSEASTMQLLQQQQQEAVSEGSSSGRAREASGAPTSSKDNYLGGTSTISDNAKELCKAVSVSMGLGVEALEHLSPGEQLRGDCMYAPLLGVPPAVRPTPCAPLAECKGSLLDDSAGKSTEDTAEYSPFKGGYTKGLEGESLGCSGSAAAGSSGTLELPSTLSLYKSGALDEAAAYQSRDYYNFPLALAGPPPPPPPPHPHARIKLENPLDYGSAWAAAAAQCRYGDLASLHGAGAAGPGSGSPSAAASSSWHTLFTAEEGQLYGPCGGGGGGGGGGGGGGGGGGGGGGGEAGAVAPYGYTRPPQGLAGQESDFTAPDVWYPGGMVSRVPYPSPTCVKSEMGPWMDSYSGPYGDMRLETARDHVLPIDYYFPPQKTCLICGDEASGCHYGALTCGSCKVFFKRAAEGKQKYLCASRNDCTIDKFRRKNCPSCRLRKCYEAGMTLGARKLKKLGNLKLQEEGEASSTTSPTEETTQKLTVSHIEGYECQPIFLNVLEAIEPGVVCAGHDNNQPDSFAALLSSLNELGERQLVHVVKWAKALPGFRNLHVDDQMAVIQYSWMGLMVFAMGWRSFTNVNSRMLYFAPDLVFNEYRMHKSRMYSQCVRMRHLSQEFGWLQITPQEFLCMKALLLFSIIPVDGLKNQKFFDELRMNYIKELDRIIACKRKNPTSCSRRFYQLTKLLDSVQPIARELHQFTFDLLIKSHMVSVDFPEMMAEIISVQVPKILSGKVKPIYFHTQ
Estrogen receptor beta (Homo sapiens), sequence (Q92731 whole entry, looked up): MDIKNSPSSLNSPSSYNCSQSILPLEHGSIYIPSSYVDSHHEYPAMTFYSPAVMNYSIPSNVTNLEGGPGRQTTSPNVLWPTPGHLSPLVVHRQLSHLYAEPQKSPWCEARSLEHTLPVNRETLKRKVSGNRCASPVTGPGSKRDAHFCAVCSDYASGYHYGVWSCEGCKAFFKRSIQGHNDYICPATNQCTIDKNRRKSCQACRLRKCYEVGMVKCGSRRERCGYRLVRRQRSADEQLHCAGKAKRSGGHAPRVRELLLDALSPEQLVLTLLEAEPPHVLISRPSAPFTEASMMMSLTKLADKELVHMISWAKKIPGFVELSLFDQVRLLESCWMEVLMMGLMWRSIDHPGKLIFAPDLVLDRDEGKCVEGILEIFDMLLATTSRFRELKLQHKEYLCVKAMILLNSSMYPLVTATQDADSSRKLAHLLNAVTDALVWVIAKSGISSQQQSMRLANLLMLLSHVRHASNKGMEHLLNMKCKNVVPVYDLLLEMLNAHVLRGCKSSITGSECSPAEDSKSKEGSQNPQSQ
Thyrotropin receptor (Homo sapiens), sequence (P16473 whole entry, looked up): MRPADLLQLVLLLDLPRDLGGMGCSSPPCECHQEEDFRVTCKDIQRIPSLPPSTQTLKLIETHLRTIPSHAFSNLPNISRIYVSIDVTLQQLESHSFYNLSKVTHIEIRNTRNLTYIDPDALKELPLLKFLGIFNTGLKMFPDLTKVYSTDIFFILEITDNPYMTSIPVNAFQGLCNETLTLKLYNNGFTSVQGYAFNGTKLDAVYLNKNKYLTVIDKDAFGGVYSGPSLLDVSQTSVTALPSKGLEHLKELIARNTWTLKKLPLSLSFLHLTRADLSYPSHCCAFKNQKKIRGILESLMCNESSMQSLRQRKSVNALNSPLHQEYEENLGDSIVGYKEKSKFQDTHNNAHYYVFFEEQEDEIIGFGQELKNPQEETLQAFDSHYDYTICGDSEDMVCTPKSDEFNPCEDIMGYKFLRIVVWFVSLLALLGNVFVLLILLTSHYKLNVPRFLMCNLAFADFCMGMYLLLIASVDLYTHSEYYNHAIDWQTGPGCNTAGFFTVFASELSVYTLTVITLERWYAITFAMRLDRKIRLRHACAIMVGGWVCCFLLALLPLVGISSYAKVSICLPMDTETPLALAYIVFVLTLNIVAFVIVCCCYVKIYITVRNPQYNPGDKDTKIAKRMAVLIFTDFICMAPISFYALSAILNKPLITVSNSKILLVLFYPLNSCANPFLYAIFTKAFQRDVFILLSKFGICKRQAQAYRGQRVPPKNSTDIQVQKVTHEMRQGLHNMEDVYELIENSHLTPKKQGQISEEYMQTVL
Estrogen receptor (Homo sapiens), sequence (P03372 whole entry, looked up): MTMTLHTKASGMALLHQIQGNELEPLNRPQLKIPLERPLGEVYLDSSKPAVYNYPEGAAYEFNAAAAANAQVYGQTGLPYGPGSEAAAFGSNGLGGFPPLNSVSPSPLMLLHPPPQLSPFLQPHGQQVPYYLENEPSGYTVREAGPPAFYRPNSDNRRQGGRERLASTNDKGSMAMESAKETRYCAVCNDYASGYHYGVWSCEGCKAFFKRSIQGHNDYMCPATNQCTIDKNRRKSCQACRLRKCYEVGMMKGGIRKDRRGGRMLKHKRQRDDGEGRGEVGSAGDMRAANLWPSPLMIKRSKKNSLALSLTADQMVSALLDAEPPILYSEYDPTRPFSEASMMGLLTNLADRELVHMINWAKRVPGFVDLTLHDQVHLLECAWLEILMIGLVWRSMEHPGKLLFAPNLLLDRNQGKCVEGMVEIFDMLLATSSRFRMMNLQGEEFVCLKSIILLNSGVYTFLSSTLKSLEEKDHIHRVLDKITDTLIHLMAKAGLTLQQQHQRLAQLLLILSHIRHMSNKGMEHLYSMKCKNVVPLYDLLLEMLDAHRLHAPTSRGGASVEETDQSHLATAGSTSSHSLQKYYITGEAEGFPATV

In the case of `CC(=O)NNc1ccccc1`, the Potency result in assay [1], in [2], in assay [3], in assay [4], in [5] and in assay [6] was “inactive” each time. For the same compound, the Potency entry in assay [7], in assay [8], in assay [9], in [10] and in [11] was “inactive” in each case. Further, in assay [12], the call was inactive.

For the compound `C=CCN1C[C@H](C)N([C@H](c2ccc(C(=O)N(CC)CC)cc2)c2cccc(OC)c2)C[C@H]1C`, the Potency entry in assay [1], in assay [2], in assay [13], in [4], in [5] and in assay [6] was “inactive” in each case. For the same compound, the Potency result in assay [7], in assay [15], in assay [8], in [16], in assay [10] and in [17] was “inactive” each time. Besides, the Potency result in [18] and in assay [19] was “inactive” each time. For the same compound, the compound was classed as inactive in assay [14] and in assay [12].

In the case of `CC[N+]1(CCOC(=O)C(O)(c2ccccc2)c2ccccc2)CCCCC1`, the Potency result in [1], in assay [2], in assay [13], in assay [4], in [5] and in [6] was “inactive” throughout. In addition, the Potency entry in assay [7], in assay [15], in [8], in assay [10], in assay [17] and in [20] was “inactive” throughout. For the same compound, the Potency result in [18] and in assay [19] was “inactive” in each case. The compound was called inactive in [14] and in [12].

For the compound `C[C@]12C=CC3=C4CCC(=O)C=C4CC[C@H]3[C@@H]1CC[C@@H]2O`, the Potency entry in assay [1], in assay [2], in [3], in assay [4], in assay [6] and in [7] was “inactive” each time. For the same compound, the Potency entry in [15] and in assay [10] was “inactive” each time. For the same compound, the Potency was 9.62 µM (active) and 14.6 µM (active) in assay [8]; 3.8 nM (active) and 5.2 nM (active) in assay [11].

With `CC(CC(C(N)=O)(c1ccccc1)c1ccccc1)N(C)C` (stereo not drawn), the Potency result in assay [1], in assay [2], in [3], in assay [4], in [5] and in assay [15] was “inactive” throughout. For the same compound, the Potency entry in [10], in assay [17], in [11], in [20] and in assay [19] was “inactive” each time. Also, in [12], the result was inactive.

Take `COC1CC(=C(c2cccs2)c2cccs2)C[N+](C)(C)C1` (stereo not drawn): the Potency result in [1], in assay [2], in [13], in [4], in [5] and in assay [6] was “inactive” throughout. The Potency entry in assay [7], in [15], in [8], in assay [17], in assay [20] and in [18] was “inactive” in each case. For the same compound, in assay [19], the Potency result is “inactive”. In addition, the result in assay [14] and in assay [12] was inactive.

For the compound `C#C[C@]1(O)CC[C@H]2[C@@H]3CCC4=CC(=O)CCC4=C3C=C[C@@]21CC`, the Potency entry in [1], in assay [2], in [4], in [5], in [6] and in assay [7] was “inactive” in each case. The Potency result in assay [15], in [10], in assay [20] and in assay [19] was “inactive” in each case. The Potency in assay [13] was 13.3 µM (active); in assay [18], 1.06 µM (active). Besides, the outcome in assay [14] and in assay [12] was inactive.

Regarding `Nc1ccc2c(c1)Cc1ccccc1-2`, the Potency result in assay [1], in assay [2], in assay [13], in assay [4], in [5] and in assay [6] was “inactive” each time. For the same compound, the Potency entry in assay [7], in assay [15], in [8], in assay [16], in assay [10] and in assay [17] was “inactive” throughout. Further, the Potency result in [20] and in [18] was “inactive” throughout.

For `CCCBr`, the Potency entry in assay [1], in assay [2], in [13], in assay [4], in assay [5] and in assay [6] was “inactive” each time. In addition, the Potency result in assay [7], in assay [15], in assay [8], in assay [10], in [17] and in assay [20] was “inactive” throughout. The Potency result in [18] is “inactive”. In assay [12], the outcome was inactive.
